# Assay outcomes deposited in PubChem by National Center for Advancing Translational Sciences (NCATS).
# The list is not random: actives were taken first. Their share in the collection is about 17%.
# TDP1 cell noCPT: qHTS for Inhibitors of human tyrosyl-DNA phosphodiesterase 1 (TDP1): qHTS in cells in absence of CPT | DT40 Tdp1-/- hTDP1 cells, no CPT, ATP luminescence, 48 h | Potency, µM (highest dose often 46.2 µM), for the others: top-dose activity change, negative = growth inhibition, most hits filed as inhibitors | actives 15% (n = 420,000) | AID 686978, 2013; also: % is scaled to controls: 0 for no effect and ±100 for the full control effect; nearly all actives have a fitted effect of over 55% in size
#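 Chicken DT40 Tdp1-/- cells stably complemented with human TDP1 were seeded at 400 cells/well with DMSO in place of 20 nM camptothecin. After compound pinning, cells grew at least 48 hr at 37 °C; viability read by CellTiter-Glo luminescence.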
# ATXN viability: cell viability loss in ATXN counter-screen; S2 cells (HEK-293 line with an ATXN2-luciferase reporter) viability, CellTiter-Fluor protease fluorescence, 24 h; Potency, µM (highest dose often 56.7 µM), actives largely listed as cytotoxic; actives 0.49% (n = 400,000); AID 651635; also: nearly all actives have a fitted effect of over 40% in size
# TDP1 cell CPT: DT40-hTDP1 cell growth loss with CPT | chicken DT40 Tdp1-/-;hTDP1 cells + 20 nM CPT, ATP luminescence, 48 h | Potency, µM (top dose mostly 46.2 µM), inactives show top-dose activity change, negative = growth inhibition, hits mostly inhibitors | actives 12% (n = 420,000) | AID 686979; also: % is scaled to controls: 0 for no effect and ±100 for the full control effect; nearly all actives have a fitted effect of over 55% in size
#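 Chicken DT40 Tdp1-/- cells complemented with human TDP1, 400 cells/well, exposed to compounds plus 20 nM camptothecin for at least 48 h at 37 C; viability read as ATP content by CellTiter-Glo luminescence.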
# ATXN2 expr inh: inhibitors of ATXN2 expression | HEK-293 ATXN2-luciferase reporter, luminescence, 24 h | Potency, µM (titrated, usually from 57 µM), for the others: at the top dose activity change, negative = inhibition, usual class: inhibitors | actives 0.72% (n = 360,000); also: % is scaled to controls: 0 for no effect and ±100 for the full control effect; nearly all actives have a fitted effect of over 55% in size
#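 ATXN2-luciferase reporter cells (luciferase flanked by upstream and downstream ATXN2 gene portions) were treated 24 h at 37 °C with compounds at up to 57 uM. SteadyGlo luminescence gave expression; GF-AFC fluorescence gave viability.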
# HepG2 viability: kills HepG2 cells in TGF-b inhibitor counter-screen. HepG2 CAGA-GFP viability, ATP luminescence, 18 h. Potency, µM (titrated, usually from 46.1 µM), for inactives: top-dose activity change, negative = cytotoxicity, most hits filed as cytotoxic. actives 0.76% (n = 410,000). AID 588856
#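 CellTiter-Glo luminescence gave cytotoxicity after 18 hours at 37 degrees C. The cells were HepG2 CAGA-GFP in 1% FBS DMEM, stimulated with 500 pg/mL TGF-beta after compound addition. %Activity was normalised to no-cell wells (complete cell-killing) and DMSO (no toxicity), and curves were fitted and classified.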
# TGFb inhibitor: inhibitors of TGF-b signaling; HepG2 CAGA-GFP TGF-b/SMAD3 reporter, GFP fluorescence, 18 h; TGF-beta stimulated, 500 pg/mL final; Potency, µM (series often up to 46.1 µM), without a hit: at the highest dose activity, negative = inhibition, hits mostly inhibitors; actives 1.2% (n = 410,000); AID 588855; also: % is scaled to controls: 0 for no effect and ±100 for the full control effect; nearly all actives have a fitted effect of over 65% in size
#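 Cell-based qHTS in HEPG2 carrying a CAGA-GFP Smad reporter; compounds added before 500 pg/mL final TGF-beta, 18 h incubation at 37 degrees C, GFP fluorescence quantified per cell by imaging cytometry.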
# * = called active by the depositor; i = inactive; ? = inconclusive; . = no result shown; ! = a repeat was not active; [ ] = dose if it differs, or a comment. Calls follow the shape of the dose curve; as a rule, active = well fitted curve in the direction sought with a large enough effect; inconclusive = small, poorly fitted or top-dose-only effect, or another doubt; inactive = no such curve, though single readings can be large; an effect the other way counts as inactive or inconclusive. Potency is read from the fitted curve at half-maximal effect.
SMILES,TDP1 cell noCPT,ATXN viability,TDP1 cell CPT,ATXN2 expr inh,HepG2 viability,TGFb inhibitor
CC(=O)Nc1ccc(NS(=O)(=O)c2ccc3c(c2)CCCN3C(C)=O)cc1,1.8%,i,4.4%,6.7%,-48.9%,5.3%
COC(=O)C1=C(C)N(Cc2ccccc2)C(=NCC(C)C)N[C@H]1c1ccccc1,4.11µM*,?,4.11µM*,?,-40.3%,?
CCCCC/C=C\C\C=C/C=C/C=C/[C@@H](SCC(NC(C)=O)C(=O)O)[C@@H](O)CCCC(=O)O (stereo partly specified),-0.2%[0.628 µM],.,-26.1%[0.628 µM],.,.,.
CC(C)Cc1nc2sc3c(c2c(=O)n1N)CC(C(C)C)OC3 (stereo unspecified),2.59µM*,i,16.4µM*,6.7%,6.4%,14.7%
COc1ccc(N2CCN(c3nc4c(c(=O)n(C)c(=O)n4C)n3Cc3ccccc3)CC2)cc1,?,i,23.1µM*,-22.6%,-45.6%,-2.9%
O=C(NCc1cc(C(F)(F)F)cc(C(F)(F)F)c1)C12CN(Cc3ccccc3)CC1C(c1cccc([N+](=O)[O-])c1)=NO2 (stereo unspecified),-14.7%,i,-15.5%,4.4%,-32.0%,-8.5%
Cc1occc1C(=O)N=Nc1c(O)n(C)c2ccccc12,?,i,-10.7%,19.1%,6.4%,-2.7%
Cc1cc(C(=O)N2CCCC(N3CCN(c4cccc(C(F)(F)F)c4)CC3)C2)nn1C (stereo unspecified),?,i,?,-34.9%,4.0%,-7.7%
COCC1CCN(C(=O)C2CCC(=O)N(Cc3ccc(Cl)cc3)C2)CC1 (stereo unspecified),-11.8%,?,-28.6%,3.2%,-2.2%,-11.0%
O=C(c1ccc(F)cc1)N1CCC[C@H](c2nc(-c3ccc(F)cc3)no2)C1,.,.,.,15.8%,.,.
c1ccc(CN2CC[C@@H](Nc3nccn4ccnc34)C2)cc1,-4.9%,i,?,-1.0%,0.9%,-4.1%
C/C(=N/NC(=O)c1ccc(-c2ccccc2)cc1)c1cc(O)cc(O)c1,16.4µM*,i,20.6µM*,-25.3%,-21.4%,0.0%
O=C(Nc1ccccc1)c1ccccc1NC(=O)c1ccccc1[N+](=O)[O-],?,i,-29.1%,-25.9%,-29.8%,16.7%
CCCN(C(=O)c1sc2nc3n(c(=O)c2c1C)CCCC3)c1ccccc1C,?,.,18.4µM*,.,-33.9%,-9.5%
COc1cccc(CNC(=S)Nc2cc(C)ccc2C)c1,25.9µM*,.,18.4µM*,-24.2%[11.3 µM],-5.0%,-0.5%
COc1ccc(CNC(=O)c2ccc3nc(-c4ccc(F)cc4)c(-c4ccc(F)cc4)nc3c2)cc1,-27.2%,i,-20.5%,6.4%,0.2%,-5.5%
Cc1cc2nc(-c3cccc(Br)c3)c(Cc3ccccc3)n2c(C)c1Br,?,i,16.4µM*,43.5%,-38.5%,?
COc1cc(C(=O)Nc2ccc3nc(SCc4ccccc4)sc3c2)cc(OC)c1OC,14.6µM*,?,13µM*,-0.7%,4.4%,-30.7%
COc1ccc(-c2cc(=O)n(-c3nc4ccccc4[nH]3)[nH]2)cc1,-78.0%,?,35.5µM*,-21.8%,-45.1%,-4.9%
COc1ccc([N+](=O)[O-])cc1N/C(=N/S(=O)(=O)c1ccccc1)c1ccccc1,-7.9%,i,9.8%,-20.9%[11.3 µM],-17.4%,-5.0%
c1ccc(Cn2c3ccccc3c3nnc(SCCN4CCCCC4)nc32)cc1,23.1µM*,i,23.1µM*,-20.0%,-9.1%,-7.9%
Cc1ccc(Nc2c(-c3cccnc3)nc3ccc(C)cn23)cc1,?,i,?,-6.5%,-21.6%,-11.9%
COc1cccc(/C=N/Nc2nccnc2Cl)c1O,4.61µM*,?,3.26µM*,5.62µM*,11.2µM*,-29.4%
Cc1ccc(-c2cc(C3C4C=CCC(C)C4C(=O)N3Cc3ccccc3)ccc2F)cc1 (stereo unspecified),.,.,.,.,-12.7%,-16.7%
Cc1cc(C(=O)CSc2nc3ccc(Cl)cc3[nH]2)c(C)n1Cc1ccco1,18.4µM*,i,20.6µM*,.,-5.0%,?
SMILES,TDP1 cell noCPT,ATXN viability,TDP1 cell CPT,ATXN2 expr inh,HepG2 viability,TGFb inhibitor
CC(C)NC(=S)NNc1ncnc2sc3c(c12)CC(C)(C)OC3,?,i,-5.5%,-13.4%,-25.2%,-17.1%
COc1ccccc1C(=O)Nc1ccc2c(c1)CCCN2C(=O)c1cccs1,20.6µM*,i,?,?,-53.9%,-12.0%
Cc1cccc(C)c1C(O)c1ncc(-c2ccccc2Cl)[nH]1 (stereo unspecified),-10.1%,i,-25.4%,4.3%,-14.8%,5.5%
CC(=O)Nc1ccc(Nc2ncnc3c2cnn3-c2ccc(C)cc2C)cc1,-25.5%,i,?,-1.0%,1.3%,4.6%
COc1ccc(-c2cn(-c3ccccc3)c3[n+]2CCS3)cc1,2.31µM*,?,2.31µM*,-36.3%,-15.5%,?
CCCS(=O)(=O)c1c(S(=O)(=O)CCC)c2c(C)cccn2c1C(=O)N/N=C/c1cc(O)cc(O)c1,14.6µM*,i,0.82µM*,7.94µM*,-11.6%,-15.4%
COCCN(CC(=O)Nc1ccccc1C(F)(F)F)C(=O)c1ccc(-n2cccn2)cc1,0.3%,i,-17.0%,5.3%,13.3%,12.0%
CCn1c2nc(SCCN3CCOCC3)nnc2c2cc(C)cc(C)c21,?,i,16.4µM*,-30.2%,-12.0%,?
COc1ccc(CCCNC(=O)C2(C)Cc3c(-c4ccc(C(N)=O)cc4)ccnc3O2)cc1 (stereo unspecified),?,i,?,-4.1%,-1.5%,35.1%
CCC(=O)Nc1ccc2nc(SCc3ccccc3)sc2c1,13µM*,.,?,.,-17.8%,.
N#Cc1c(NC(=O)CCC(=O)O)sc2c1CCCC2,-0.4%,i,0.581µM*,5.7%,19.1%,14.2%
COc1ccc(C(=O)Nc2ccc(NC(=O)c3cccs3)cc2)cc1OC,18.4µM*,i,?,15.0%,-1.4%,?
Cc1ccc(S(=O)(=O)NC(=NC2CCCCC2)c2ccc(Cl)cc2)cc1,0.4%,i,6.2%,-2.6%,-2.1%,-1.2%
